# According to PubChem BioAssay (EPA / NIEHS):
# The source made the active and inactive calls. The calls were made as follows: active = hit-call score of the fitted dose curve at least 0.9, where 1 is the maximum; inactive = score below 0.9.
# What was measured:
# [1] = ATG_CRE_CIS: Attagene CIS-FACTORIAL HepG2 Assay for human cAMP Responsive Element (CRE) binding protein 3 (AID 2282926); settings: HepG2 CRE cis-reporter, Attagene multiplexed mRNA; actives raise or lower the signal
# Outline: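 Endogenous transcription factor activity read via CRE-regulated reporter transcripts in transfected HepG2 cells. After 24 h exposure, RNA was reverse-transcribed, amplified, fluorescently labelled and sized by capillary electrophoresis; gain or loss fitted against DMSO.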
# [2] = biological target: CCAAT/enhancer-binding protein beta (Homo sapiens) (UniProt P17676); experiment: ATG_C_EBP_CIS: Attagene CIS-FACTORIAL HepG2 Assay for human CCAAT/Enhancer Binding Protein (C/EBP) beta (AID 2282927); settings: HepG2 Attagene cis-factorial transcription factor reporter; actives raise or lower the signal
# CCAAT/enhancer-binding protein beta (Homo sapiens), sequence (P17676 whole entry, looked up): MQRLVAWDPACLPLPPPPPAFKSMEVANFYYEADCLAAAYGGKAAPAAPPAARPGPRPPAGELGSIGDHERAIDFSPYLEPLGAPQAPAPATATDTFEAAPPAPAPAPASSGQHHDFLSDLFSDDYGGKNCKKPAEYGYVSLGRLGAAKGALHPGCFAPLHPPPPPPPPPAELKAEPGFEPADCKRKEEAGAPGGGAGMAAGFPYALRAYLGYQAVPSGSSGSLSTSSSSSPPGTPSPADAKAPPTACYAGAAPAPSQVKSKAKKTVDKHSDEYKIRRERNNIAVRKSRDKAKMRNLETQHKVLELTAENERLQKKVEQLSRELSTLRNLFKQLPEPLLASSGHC
# Outline: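 Following a 24 h incubation with test chemical, transfected HepG2 cells yielded RNA whose reporter transcripts were quantified by RT-PCR and fluorescent capillary electrophoresis, with DMSO serving as baseline for bidirectional fitting.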
# [3] = ATG_CMV_CIS: Attagene CIS-FACTORIAL HepG2 Assay for human CMV (Internal Marker) (AID 2282928); settings: HepG2 CMV promoter reporter, transcription factor profiling; actives raise or lower the signal;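 also: endpoint acts as a background internal control marker rather than a target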
# Outline: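 Readout: fluorescent reporter cDNA fragments separated by capillary electrophoresis after RT-PCR and HpaI cut. Cells: HepG2 carrying transfected cis-promoter reporter constructs, dosed 24 h. Endpoint serves as background internal-marker control, fit bidirectionally versus DMSO.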
# [4] = ATG_DR4_LXR_CIS: Attagene CIS-FACTORIAL HepG2 Assay for human Liver X Receptor (LXR), DR4 submotif (AID 2282929); settings: HepG2 Attagene DR4 cis-reporter, mRNA transcription; actives raise or lower the signal
# Outline: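 Total RNA from 24 h-treated, MRTU-transfected HepG2 cells underwent reverse transcription, PCR, fluorescent primer extension and restriction digestion before capillary electrophoresis. Both increases and decreases in reporter signal were fitted against DMSO.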
# [5] = biological target: Aryl hydrocarbon receptor (Homo sapiens) (UniProt P35869); experiment: ATG_Ahr_CIS: Attagene CIS-FACTORIAL HepG2 Assay for human Aryl Hydrocarbon Receptor (Ahr) (AID 2282930); settings: HepG2 AhR cis-factorial reporter transcription; actives raise or lower the signal
# Aryl hydrocarbon receptor (Homo sapiens), sequence (P35869 whole entry, looked up): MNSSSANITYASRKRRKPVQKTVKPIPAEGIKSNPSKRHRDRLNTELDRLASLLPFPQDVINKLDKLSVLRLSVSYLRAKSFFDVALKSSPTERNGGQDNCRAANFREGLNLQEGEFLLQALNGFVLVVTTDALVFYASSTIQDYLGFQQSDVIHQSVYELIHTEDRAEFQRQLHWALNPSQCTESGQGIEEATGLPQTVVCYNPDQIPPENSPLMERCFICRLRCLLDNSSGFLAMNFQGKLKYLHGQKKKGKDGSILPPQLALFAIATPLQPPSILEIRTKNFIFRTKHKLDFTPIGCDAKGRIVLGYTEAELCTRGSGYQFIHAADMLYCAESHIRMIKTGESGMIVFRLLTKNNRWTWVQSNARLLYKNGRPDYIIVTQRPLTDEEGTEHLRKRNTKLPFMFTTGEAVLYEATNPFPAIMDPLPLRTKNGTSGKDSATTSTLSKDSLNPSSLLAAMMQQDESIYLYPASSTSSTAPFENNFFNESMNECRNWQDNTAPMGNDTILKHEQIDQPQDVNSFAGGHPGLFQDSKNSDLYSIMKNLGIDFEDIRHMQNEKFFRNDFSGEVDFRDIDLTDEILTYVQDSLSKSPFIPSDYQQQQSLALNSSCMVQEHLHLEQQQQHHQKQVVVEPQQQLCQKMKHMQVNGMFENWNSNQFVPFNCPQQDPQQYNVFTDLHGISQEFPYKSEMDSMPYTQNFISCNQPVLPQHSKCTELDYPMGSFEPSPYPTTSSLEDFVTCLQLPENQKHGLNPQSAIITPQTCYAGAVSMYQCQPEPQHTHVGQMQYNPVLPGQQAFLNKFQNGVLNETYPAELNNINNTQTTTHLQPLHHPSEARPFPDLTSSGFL
# Outline: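 Values derive from bidirectional fitting against DMSO negative control. Underlying signal: cis-element reporter mRNA in transiently transfected HepG2, harvested 24 h post-dose and measured by RT-PCR plus capillary electrophoresis.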
# [6] = ATG_AP_1_CIS: Attagene CIS-FACTORIAL HepG2 Assay for human Activator Protein 1 (AP-1) (AID 2282931); settings: HepG2 Attagene cis-factorial AP-1 reporter mRNA; actives raise or lower the signal
# Outline: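 HepG2, transient cis-reporter transfection; 24 h; readout RT-PCR/CE fluorescence; DMSO baseline, gain and loss fitted.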
# [7] = ATG_AP_2_CIS: Attagene CIS-FACTORIAL HepG2 Assay for human Activator Protein 2 (AP-2) (AID 2282932); settings: HepG2 AP-2 cis-reporter, Attagene transcription factor profiling; actives raise or lower the signal
# Outline: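 Assay in transfected HepG2 with promoter-regulated reporters, 24 h incubation after dosing. Signal is reporter mRNA fluorescence (RT-PCR, capillary electrophoresis), analysed for both increases and decreases relative to DMSO controls.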
# [8] = ATG_BRE_CIS: Attagene CIS-FACTORIAL HepG2 Assay for human Bone Morphogenetic Protein (BMP) Response Element (BRE) (AID 2282933); settings: HepG2 BMP response element reporter, Attagene transcription factor profiling; actives raise or lower the signal
# Outline: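 Endogenous transcription factor activity read in transiently transfected HepG2 cells after 24 h chemical exposure. Bidirectional curve fitting against DMSO; readout is reporter transcript level by RT-PCR with capillary electrophoresis of labelled products.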
# [9] = biological target: Retinoic acid receptor alpha (Homo sapiens) (UniProt P10276); experiment: ATG_DR5_RAR_CIS: Attagene CIS-FACTORIAL HepG2 Assay for human Retinoic Acid Receptor Alpha (RARE), DR5 submotif (AID 2282934); settings: HepG2 Attagene cis-factorial RARE DR5 reporter, mRNA; actives raise or lower the signal
# Retinoic acid receptor alpha (Homo sapiens), sequence (P10276 whole entry, looked up): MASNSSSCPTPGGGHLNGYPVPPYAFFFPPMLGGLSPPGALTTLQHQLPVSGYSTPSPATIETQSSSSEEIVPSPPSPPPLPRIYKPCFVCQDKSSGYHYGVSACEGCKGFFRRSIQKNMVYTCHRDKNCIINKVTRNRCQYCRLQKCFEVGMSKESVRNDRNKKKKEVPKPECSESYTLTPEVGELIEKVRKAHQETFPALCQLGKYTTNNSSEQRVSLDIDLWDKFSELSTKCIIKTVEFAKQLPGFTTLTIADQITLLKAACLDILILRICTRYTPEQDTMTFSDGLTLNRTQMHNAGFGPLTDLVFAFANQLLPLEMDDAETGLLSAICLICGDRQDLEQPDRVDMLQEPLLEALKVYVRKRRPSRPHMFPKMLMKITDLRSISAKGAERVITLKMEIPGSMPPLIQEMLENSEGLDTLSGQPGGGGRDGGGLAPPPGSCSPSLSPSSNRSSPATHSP
# Outline: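 Endpoint fitted in both directions relative to DMSO as negative control. It reflects DR5 cis-element reporter mRNA induction in transiently transfected HepG2 cells, measured 24 h after dosing through RT-PCR and fluorescent capillary electrophoresis.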
# [10] = biological target: Transcription factor E2F1 (Homo sapiens) (UniProt Q01094); experiment: ATG_E2F_CIS: Attagene CIS-FACTORIAL HepG2 Assay for human E2F Transcription Factor 1 (AID 2282935); settings: HepG2 Attagene cis-reporter, E2F reporter RNA transcripts; actives raise or lower the signal
# Transcription factor E2F1 (Homo sapiens), sequence (Q01094 whole entry, looked up): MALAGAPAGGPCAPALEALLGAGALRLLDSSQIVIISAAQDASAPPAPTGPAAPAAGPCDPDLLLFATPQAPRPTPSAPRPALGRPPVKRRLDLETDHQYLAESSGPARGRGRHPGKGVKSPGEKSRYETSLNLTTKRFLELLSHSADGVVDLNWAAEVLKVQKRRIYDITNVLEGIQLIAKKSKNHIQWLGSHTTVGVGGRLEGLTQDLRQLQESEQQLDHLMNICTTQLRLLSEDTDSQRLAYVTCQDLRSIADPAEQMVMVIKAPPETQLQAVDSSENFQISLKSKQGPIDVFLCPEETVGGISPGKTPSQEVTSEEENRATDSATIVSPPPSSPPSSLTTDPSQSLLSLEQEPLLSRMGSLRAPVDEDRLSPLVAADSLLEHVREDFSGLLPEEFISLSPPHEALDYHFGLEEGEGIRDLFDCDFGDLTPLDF
# Outline: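 In this cis-factorial format, endogenous factor activity drives transfected reporters in HepG2; transcripts collected at 24 h are quantified by fluorescence after RT-PCR and capillary separation.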
# [11] = ATG_E_Box_CIS: Attagene CIS-FACTORIAL HepG2 Assay for human Enhancer Box (E-box) (AID 2282936); settings: HepG2 E-box cis-reporter transcription, actives raise or lower the signal
# Outline: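 Measured 24 h post-dosing in HepG2 cells transfected with multiple cis-regulated reporter units, signal being reporter mRNA induction detected by fluorescent RT-PCR with capillary electrophoresis; gain or loss fitted against DMSO.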
# [12] = ATG_M_61_CIS: Attagene CIS-FACTORIAL HepG2 Assay for M61 Transcription Factor (Internal Marker) (AID 2282937); settings: HepG2 Attagene CIS-FACTORIAL M61 internal marker reporter; actives raise or lower the signal
# Outline: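 Transfect HepG2 with MRTUs; dose 24 h; isolate RNA; reverse-transcribe with DNase I treatment; PCR-amplify, FAM-label and cut with HpaI for 2 h at 37 C; resolve by CE. Bidirectional fitting against DMSO.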
# [13] = ATG_EGR_CIS: Attagene CIS-FACTORIAL HepG2 Assay for human Early Growth Response 1 (EGR1) (AID 2282938); settings: HepG2 Attagene CIS-FACTORIAL EGR reporter mRNA; actives raise or lower the signal
# Outline: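 After a 24 h treatment of transiently transfected HepG2 cells, total RNA was reverse-transcribed and reporter sequences PCR-amplified, labelled and run on capillary electrophoresis. Reporters sit under cis-regulatory promoters sensing endogenous factors.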
# [14] = ATG_M_19_CIS: Attagene CIS-FACTORIAL HepG2 Assay for M19 Transcription Factor (Internal Marker) (AID 2282939); settings: HepG2 Attagene CIS-FACTORIAL M19 internal marker reporter; actives raise or lower the signal
# Outline: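 Internal marker readout, fitted in both directions against DMSO, from HepG2 cells carrying transfected cis-element reporter constructs; RT-PCR and capillary electrophoresis of reporter mRNA after 24 h exposure.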
# [15] = ATG_Ets_CIS: Attagene CIS-FACTORIAL HepG2 Assay for human Erythroblast Transformation Specific (ETS) (AID 2282941); settings: HepG2 ETS cis-reporter transcription, actives raise or lower the signal
# Outline: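 RT-PCR/capillary electrophoresis fluorescence read-out of reporter mRNA; HepG2 transient multi-reporter transfection; 24 h compound exposure; gain or loss of signal fitted bidirectionally relative to DMSO.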
# [16] = biological target: Hepatocyte nuclear factor 3-beta (Homo sapiens) (UniProt Q9Y261); experiment: ATG_FoxA2_CIS: Attagene CIS-FACTORIAL HepG2 Assay for human Forkhead box A2 (FOXA2) (AID 2282942); settings: HepG2 cis-reporter transcription factor activity, 24 h; actives raise or lower the signal
# Hepatocyte nuclear factor 3-beta (Homo sapiens), sequence (Q9Y261 whole entry, looked up): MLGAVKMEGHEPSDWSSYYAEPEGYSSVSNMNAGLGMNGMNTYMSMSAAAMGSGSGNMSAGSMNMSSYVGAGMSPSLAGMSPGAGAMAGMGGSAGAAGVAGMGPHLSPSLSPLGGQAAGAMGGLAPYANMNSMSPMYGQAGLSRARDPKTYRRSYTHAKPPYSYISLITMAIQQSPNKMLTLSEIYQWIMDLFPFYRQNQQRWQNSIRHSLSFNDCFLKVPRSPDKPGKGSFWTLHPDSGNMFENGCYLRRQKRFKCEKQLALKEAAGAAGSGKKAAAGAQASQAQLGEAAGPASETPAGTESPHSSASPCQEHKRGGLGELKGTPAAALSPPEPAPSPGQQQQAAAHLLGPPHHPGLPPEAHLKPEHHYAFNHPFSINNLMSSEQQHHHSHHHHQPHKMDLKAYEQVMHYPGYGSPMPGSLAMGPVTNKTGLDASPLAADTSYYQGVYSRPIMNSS
# Outline: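 24 h dosing of HepG2 bearing cis-reporter constructs; mRNA readout by RT-PCR/CE fluorescence; bidirectional fit, DMSO baseline.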
# [17] = ATG_FoxO_CIS: Attagene CIS-FACTORIAL HepG2 Assay for human Forkhead box O (FoxO) (AID 2282943); settings: HepG2 Attagene cis-reporter, FoxO element, mRNA; actives raise or lower the signal
# Outline: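 Values reflect reporter mRNA induction or loss in HepG2 cells 24 h post-dosing, fitted bidirectionally with DMSO as negative control and baseline. Detection used RT-PCR and fluorescence capillary electrophoresis.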
# [18] = ATG_GATA_CIS: Attagene CIS-FACTORIAL HepG2 Assay for human GATA Binding Protein (AID 2282944); settings: HepG2 GATA cis-element reporter, Attagene multiplex mRNA; actives raise or lower the signal
# Outline: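 Reporter transcripts from a GATA cis-regulated unit, among multiplexed reporters in transfected HepG2 cells, were measured by RT-PCR with capillary electrophoresis after 24 h dosing. Induction or loss scored relative to DMSO.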
# [19] = ATG_GLI_CIS: Attagene CIS-FACTORIAL HepG2 Assay for human Zinc Finger Protein GLI1 (AID 2282945); settings: HepG2, Attagene cis-factorial reporter mRNA, GLI element; actives raise or lower the signal
# Outline: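 HepG2 cells transiently transfected with cis-promoter multiplexed reporter units report endogenous transcription factor activity. After 24 h chemical exposure, reporter mRNA was quantified by RT-PCR, 6-FAM labelling, HpaI digestion and capillary electrophoresis, with bidirectional fitting against DMSO.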
structure (smiles),measurement,setting,value
Fc1c(F)c(F)c(Br)c(F)c1F,outcome,[1],inactive
same,outcome,[2],inactive
same,outcome,[3],inactive
same,outcome,[4],inactive
same,outcome,[5],inactive
same,outcome,[6],inactive
same,outcome,[7],inactive
same,outcome,[8],inactive
same,outcome,[9],inactive
same,outcome,[10],inactive
same,outcome,[11],inactive
same,outcome,[12],inactive
same,outcome,[13],inactive
same,outcome,[14],inactive
same,outcome,[15],inactive
same,outcome,[16],inactive
same,outcome,[17],inactive
same,outcome,[18],inactive
same,outcome,[19],inactive
C=CC[N+](C)(C)CC=C,outcome,[1],inactive
same,outcome,[2],inactive
same,outcome,[3],inactive
same,outcome,[4],inactive
same,outcome,[5],inactive
same,outcome,[6],inactive
same,outcome,[7],inactive
same,outcome,[8],inactive
same,outcome,[9],inactive
same,outcome,[10],inactive
same,outcome,[11],inactive
same,outcome,[12],inactive
same,outcome,[13],inactive
same,outcome,[14],inactive
same,outcome,[15],inactive
same,outcome,[16],inactive
same,outcome,[17],inactive
same,outcome,[18],inactive
same,outcome,[19],inactive
CC(=O)C(=O)O,outcome,[1],inactive
same,outcome,[2],inactive
same,outcome,[3],inactive
same,outcome,[4],inactive
same,outcome,[5],inactive
same,outcome,[6],inactive
same,outcome,[7],inactive
same,outcome,[8],inactive
same,outcome,[9],inactive
same,outcome,[10],inactive
same,outcome,[11],inactive
same,outcome,[12],inactive
same,outcome,[13],inactive
same,outcome,[14],inactive
same,outcome,[15],inactive
same,outcome,[16],inactive
same,outcome,[17],inactive
same,outcome,[19],inactive
C/C=C(\C)C(=O)OCc1ccccc1,outcome,[1],inactive
same,outcome,[2],inactive
same,outcome,[3],inactive
same,outcome,[4],inactive
same,outcome,[5],inactive
same,outcome,[6],inactive
same,outcome,[7],inactive
same,outcome,[8],inactive
same,outcome,[9],inactive
same,outcome,[10],inactive
same,outcome,[11],inactive
same,outcome,[12],inactive
same,outcome,[13],inactive
same,outcome,[14],inactive
same,outcome,[15],inactive
same,outcome,[16],inactive
same,outcome,[18],inactive
same,outcome,[19],inactive
O=C(O)CN(CCN(CC(=O)O)CC(=O)O)CCN(CC(=O)O)CC(=O)O,outcome,[1],inactive
same,outcome,[2],inactive
same,outcome,[3],inactive
same,outcome,[4],inactive
same,outcome,[5],inactive
same,outcome,[6],inactive
same,outcome,[7],inactive
same,outcome,[8],inactive
same,outcome,[9],inactive
same,outcome,[10],inactive
same,outcome,[11],inactive
same,outcome,[12],inactive
same,outcome,[13],inactive
same,outcome,[14],inactive
same,outcome,[15],inactive
same,outcome,[16],inactive
same,outcome,[17],inactive
same,outcome,[18],inactive
same,outcome,[19],inactive
CC1(CO)CN(c2ccccc2)NC1=O (stereo unspecified),outcome,[1],inactive
same,outcome,[2],inactive
same,outcome,[3],inactive
same,outcome,[4],inactive
same,AC50,[5],9.8 µM (active)
same,outcome,[6],inactive
same,outcome,[7],inactive
same,outcome,[8],inactive
same,outcome,[9],inactive
same,outcome,[10],inactive
same,outcome,[11],inactive
same,outcome,[12],inactive
same,outcome,[13],inactive
same,outcome,[14],inactive
same,outcome,[16],inactive
same,outcome,[17],inactive
same,outcome,[18],inactive
same,outcome,[19],inactive
C=C[C@@H](C)CCC=C(C)C,outcome,[1],inactive
same,outcome,[2],inactive
same,outcome,[3],inactive
same,outcome,[4],inactive
same,outcome,[5],inactive
same,outcome,[6],inactive
same,outcome,[7],inactive
same,outcome,[8],inactive
same,outcome,[9],inactive
same,outcome,[10],inactive
same,outcome,[11],inactive
same,outcome,[12],inactive
same,outcome,[13],inactive
same,outcome,[14],inactive
same,outcome,[15],inactive
same,outcome,[16],inactive
same,outcome,[17],inactive
same,outcome,[19],inactive
Nc1nc2ccc([N+](=O)[O-])cc2s1,outcome,[1],inactive
same,outcome,[2],inactive
same,outcome,[3],inactive
same,outcome,[4],inactive
same,AC50,[5],5.26 µM (active)
same,outcome,[6],inactive
same,outcome,[7],inactive
same,AC50,[8],100 µM (active)
same,outcome,[9],inactive
same,outcome,[10],inactive
same,outcome,[11],inactive
same,outcome,[12],inactive
same,outcome,[13],inactive
same,outcome,[14],inactive
same,outcome,[16],inactive
same,outcome,[17],inactive
same,outcome,[18],inactive
